# Measured values as given in publication PMC4336329 (PLoS ONE, 2015).
# The campaign covered roughly 310,000 compounds. About 14,000 (4.5%) showed an effect of 50% or more. The effect is printed as a negative number. This is one part of a sample in which strong results are shown more often than they occur.
# Target: human ether-à-go-go-related gene (hERG) potassium channel (human, UniProt Q12809)
# Assay: primary screen, population patch clamp on CHO cells stably expressing hERG; higher = less effect of the substance
# 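Further: peak tail current of the secondary pulse compared with the same well before compound.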
# Chain of human ether-à-go-go-related gene (hERG) potassium channel (Q12809 whole entry, looked up): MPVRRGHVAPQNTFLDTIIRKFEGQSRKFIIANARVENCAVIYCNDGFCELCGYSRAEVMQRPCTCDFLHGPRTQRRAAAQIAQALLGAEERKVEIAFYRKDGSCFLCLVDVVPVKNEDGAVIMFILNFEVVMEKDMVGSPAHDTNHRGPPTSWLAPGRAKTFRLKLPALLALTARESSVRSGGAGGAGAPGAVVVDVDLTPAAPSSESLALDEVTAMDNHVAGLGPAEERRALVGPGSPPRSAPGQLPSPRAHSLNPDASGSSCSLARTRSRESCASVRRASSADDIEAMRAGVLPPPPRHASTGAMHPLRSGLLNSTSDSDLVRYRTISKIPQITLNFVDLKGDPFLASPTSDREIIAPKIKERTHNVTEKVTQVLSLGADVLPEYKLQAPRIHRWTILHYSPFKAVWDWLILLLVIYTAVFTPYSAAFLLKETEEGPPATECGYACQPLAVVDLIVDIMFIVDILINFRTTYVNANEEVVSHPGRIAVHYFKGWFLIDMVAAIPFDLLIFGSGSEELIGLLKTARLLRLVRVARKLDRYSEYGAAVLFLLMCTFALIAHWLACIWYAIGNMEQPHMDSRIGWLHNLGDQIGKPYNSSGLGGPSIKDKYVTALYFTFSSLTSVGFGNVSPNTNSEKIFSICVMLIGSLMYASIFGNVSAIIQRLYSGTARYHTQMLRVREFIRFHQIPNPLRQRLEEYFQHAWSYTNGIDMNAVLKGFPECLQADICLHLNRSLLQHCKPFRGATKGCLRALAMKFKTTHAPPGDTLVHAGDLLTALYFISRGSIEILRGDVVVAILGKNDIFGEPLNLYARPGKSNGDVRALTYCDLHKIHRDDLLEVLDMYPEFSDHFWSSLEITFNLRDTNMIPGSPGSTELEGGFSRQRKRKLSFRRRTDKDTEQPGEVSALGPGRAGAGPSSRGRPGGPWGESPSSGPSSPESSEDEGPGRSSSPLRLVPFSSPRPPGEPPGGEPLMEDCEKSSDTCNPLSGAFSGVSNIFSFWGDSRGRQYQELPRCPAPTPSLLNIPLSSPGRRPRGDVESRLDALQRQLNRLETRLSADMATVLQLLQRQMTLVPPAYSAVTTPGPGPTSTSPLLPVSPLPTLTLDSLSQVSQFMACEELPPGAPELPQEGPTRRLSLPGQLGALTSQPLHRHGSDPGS
row,SMILES,"hERG current change (%, negative = inhibition) at 10uM [%]"
1,COc1ccc(NC(=S)NC2CC3CCCC(C2)N3C2CC2)cc1 (stereo not shown),-41.3
2,NS(=O)(=O)c1ccc(NC(=O)COC(=O)CCC2CCCCC2)cc1,-5.65
3,CC(C)Cc1nnc(NC(=O)CCC(=O)N2CCN(c3ccc(F)cc3)CC2)s1,1.08
4,COc1ccccc1CNC(=O)C(C)n1nc(C)c2c(C)n(-c3ccccc3)nc2c1=O (stereo not shown),-0.0415
5,Cc1ccc(C)c(Cn2c(=O)c3c(nc4n3CCN4Cc3ccco3)n(C)c2=O)c1,-3.76
6,CC(NC(=O)c1cnc2n(c1=O)CCS2)c1ccccc1 (stereo not shown),3.42
7,[N-]=[N+]=NC[C@H](Cc1ccccc1)N1CC[C@@H](NC(=O)OCc2ccccc2)CCC1=O,-52.5
8,CCN1CCN(CC(O)COc2ccc3c(C)cc(=O)oc3c2)CC1.Cl (stereo not shown),-0.83
9,Cl.O=C(Cc1ccccc1)NC1CCN(Cc2ccccc2)CC1,1.21
10,COc1cc(CNCCCN2CCOCC2)c(Br)cc1OCC(=O)Nc1ccccc1C,-15.3
11,CC(C)CCn1nnnc1C(c1ccc(F)cc1)N1CCN(C(=O)c2ccco2)CC1 (stereo not shown),-38.1
12,C=CCc1ccc(OCCOCCOc2cccc3cccnc23)c(OC)c1,-29.3
13,O=C(c1cccs1)N1CCN(c2nc3ccc([N+](=O)[O-])cc3s2)CC1,-7.47
14,COc1cccc(NC(=O)CN(C)CC(=O)NC(C)c2ccccc2)c1 (stereo not shown),-8.48
15,COc1ccc(NC(=O)N2CCCC2)cc1OC,-10.2
16,O=C(c1ccc(Cl)c(S(=O)(=O)N2CCCCCC2)c1)N1CCN(c2ccccn2)CC1,-63.6
17,Cc1ccccc1C1=NC(C(F)(F)F)(C(F)(F)F)c2c(n(-c3ccc(F)cc3)c(=O)[nH]c2=O)N1,12.5
18,CCOc1ccc(N2CC(C(=O)N3CCCc4ccccc43)CC2=O)cc1 (stereo not shown),-62.6
19,COc1cc(C)nc(N2CCCC(C(=O)Nc3cccc(Cl)c3C)C2)n1 (stereo not shown),0.916
20,CCC(=O)N1N=C(c2ccc(C)o2)CC1c1ccc(Br)cc1 (stereo not shown),-23.4
21,CC(C)N(CCc1ccncc1)C(=S)Nc1cccc(Cl)c1,-71.3
22,COc1ccc(OC)c(NC(=O)CSc2nnc(C)n2Cc2ccccc2)c1,-23.5
23,C=C(C)COc1ccc2c(C)c(CC(=O)N3C[C@H]4C[C@@H](C3)c3cccc(=O)n3C4)c(=O)oc2c1C,-49.2
24,COc1ccc(C(CNC(=O)CNC(=O)c2cccc(Cl)c2)N2CCCC2)cc1 (stereo not shown),-33.8
25,CCOC(=O)CC1=NN(c2ccccc2)C(=O)/C1=C\c1ccc(N(C)C)cc1,24.6
26,CCCCn1nc(NC(=O)COC)c2cc3cc(OC)ccc3nc21,-53.2
27,COc1ccccc1CNC(=O)Cn1c(=O)oc2cc(Cl)ccc21,0.41
28,O=C1CCCN1CCCNS(=O)(=O)c1ccc(F)cc1F,8.77

row,SMILES,"hERG current change (%, negative = inhibition) at 10uM [%]"
1,Cc1nccn1CC(O)COc1ccccc1 (stereo not shown),-0.412
2,CCn1c(CNc2ccc(F)cc2)nnc1SCC(=O)Nc1ccccc1OC,-30.2
3,COC(=O)[C@@H](NC(=O)NCCC1=CCCCC1)C(C)C,-3.29
4,O=[N+]([O-])C(=C1Nc2ccccc2N1)/C(Cl)=C(/Cl)Br,19.8
5,CCc1nccn1CCC(=O)N1CCc2c([nH]c3ccccc23)C1CC(C)C (stereo not shown),-53.9
6,Clc1ccc(-c2ccc(/C=N/Nc3nncc(-c4ccccc4)n3)o2)cc1,20.8
7,COc1cccc(/C=C(/C#N)c2ccc(F)cc2)c1OCc1cccc(C(=O)O)c1,11.4
8,NC(=O)c1nsc(C(=O)N(Cc2ccco2)C(C(=O)NCc2ccc(F)cc2)c2ccc(O)cc2)c1N (stereo not shown),-43.8
9,Cc1cccc(NC(=O)Nc2ccc(S(N)(=O)=O)cc2)c1,13.4
10,COc1ccc(C(CNC(=O)c2cc(C)on2)N(C)C)cc1 (stereo not shown),22.1
11,Cn1cc(S(=O)(=O)N2CCCC2)cc1C(=O)N1CCN(c2ccccc2)CC1,-35.8
12,CCOc1ncccc1C(=O)N(CC)CC(=O)NCc1ccc(Cl)cc1,1.69
13,CCN(CC)CCN1CCn2c3c(c4cc(C)ccc42)CCCC31.Cl (stereo not shown),-76.3
14,CS(=O)(=O)N(CC(=O)NCc1ccncc1)C1CCCCC1,1.91
15,CCN(CC)CCN1C(=O)c2ccccc2NC1c1ccc(N(C)C)cc1 (stereo not shown),-46.6
16,COc1ccc(C(=O)Nc2ccccc2)cc1NC(=O)c1cccs1,-74
17,Cc1ccc(OCCCNCCO)c(Br)c1.O=C(O)C(=O)O,-10.5
18,O=C(CSc1ccc2nnc(-c3cccc(F)c3)n2n1)NCc1ccco1,-65.5
19,COc1cccc2sc(N(CCN(C)C)C(=O)c3ccc(S(=O)(=O)N4CCCC4)cc3)nc12.Cl,-31.2
20,CCOc1ccc(OCCC(=O)N2CCc3cc(OC)c(OC)cc3C2)cc1,-20.6
21,C[C@@H]1CC=C[C@H]2[C@H]1C(=O)N(Cc1ccccc1)[C@H]2c1ccoc1,3.54
22,CCOC(=O)c1ccc(NC(=S)N2CCC(O)CC2)cc1,18
23,CCn1cc(CN2CCC(C(=O)Nc3ccc(Oc4ccccc4)nc3)CC2)cn1,-30.3
24,Cc1ccc(CSCc2nnc(SCC(=O)N3CCN(c4ccccc4)CC3)n2C)cc1,-54
25,COc1ccccc1N/C(N)=N/c1nc(C)cc(C)n1,-32.9
26,CCOc1ccccc1CNC(=O)c1ccc(NC(=O)C2=CSCCO2)cc1,7.72
27,COc1cc2ccccc2cc1C(=O)N(CCN(C)C)c1nc2ccc(C)cc2s1.Cl,-11.2
